Rows were chosen to be rich in hits. Some 3.5% of all compounds tested hit in one or more screens of this group.
GPR151 activ – human GPR151 activation; AID 1508602; PathHunter beta-arrestin GPR151 cells, luminescence; actives 1% (n = 650,000); activation, % at 11.2 µM; in the data active = activation above about 4.9%;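 also: 0% = median of compound wells and 100% = cells with positive control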
Target sequence (Q8TDV0 whole entry, looked up): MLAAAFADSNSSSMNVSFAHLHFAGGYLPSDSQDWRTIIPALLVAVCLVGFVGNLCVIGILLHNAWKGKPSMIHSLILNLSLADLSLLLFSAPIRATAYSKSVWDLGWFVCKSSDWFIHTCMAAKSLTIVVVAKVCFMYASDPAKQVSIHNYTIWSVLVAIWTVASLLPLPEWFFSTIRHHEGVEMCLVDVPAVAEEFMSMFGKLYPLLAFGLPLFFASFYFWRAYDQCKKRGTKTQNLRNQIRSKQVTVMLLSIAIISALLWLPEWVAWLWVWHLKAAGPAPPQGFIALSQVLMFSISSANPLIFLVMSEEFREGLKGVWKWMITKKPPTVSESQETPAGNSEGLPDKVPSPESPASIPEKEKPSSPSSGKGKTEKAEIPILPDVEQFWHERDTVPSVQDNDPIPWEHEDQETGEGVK
MITF inh – human MITF inhibition, primary screen | O75030 | AlphaScreen MITF homodimerization, bead proximity signal | inhibition, % at 2.6 µM | actives 0.91% (n = 650,000) | AID 1259374; in the data active = inhibition above about 50%;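 also: 0% = vehicle wells with protein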
FBW7 activator – human FBW7 E3 ligase activation, primary screen | Q969H0 | AlphaScreen FBW7–phospho-cyclin E peptide binding, activator screen | normalized activity (activation), % at 26.1 µM | actives 0.13% (n = 650,000) | AID 1259310; in the data active = normalized activity above about 1.9%;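 also: purified mutant Fbw7 with reduced substrate affinity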
TEAD-YAP block – TEAD-YAP interaction inhibition. AID 1259422. actives 1.4% (n = 640,000). HEK-TIYL cells, TEAD-Gal4/YAP UAS-luciferase luminescence. inhibition, % at 9.12 µM; in the data active = inhibition above about 32%;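 also: 0% = median of test compound wells and 100% = reference inhibitor wells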
GPR151 conf act – confirmation of human GPR151 activators; activation, % at 11.2 µM; AID 1508609; shares compounds with GPR151 activ; 6,700 tested, under 10 active; GPR151 PathHunter beta-arrestin cells, luminescence, 90 min; % of EA-reagent control over plate median;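 active = mean percent activation across replicates above the confirmation screen cutoff of 4.91%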
GPR119 ag – GPR119 activation, counter-screen for GPR151 activators. AID 1508611. shares compounds with GPR151 activ. actives 0.3% (n = 6,700). GPR119 PathHunter beta-arrestin cells, luminescence, 90 min; 0 = compound-well median, 100 = enzyme-acceptor control. activation, % at 11.2 µM;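 active = mean percent activation in the counterscreen above 29.09%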;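 also: counterscreen on off-target GPR119 to flag nonselective hits from the GPR151 activator screen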
* hit, by the source's call; · = no result shown; ! = repeats disagree.

SMILES	GPR151 activ	MITF inh	FBW7 activator	TEAD-YAP block	GPR151 conf act	GPR119 ag
CN(C)c1ccc(C2OCC3(CO2)COC(c2ccc(N(C)C)cc2)OC3)cc1 (stereo not drawn)	0.8	3.7	0.0	-3.8	·	·
CC(=O)N1CCN(Cc2ccc3c(c2)CN(C(=O)CCc2ccc(C)cc2)CCO3)CC1	0.1	5.2	-0.1	-3.8	·	·
CCOC(=O)c1sc2nc(SCC(=O)c3ccc(Cl)cc3)n(Cc3cccs3)c(=O)c2c1C	5.1*	-11.6	0.0	9.7	1.2	7.8
C[C@H]1CC[C@@]2(OC1)O[C@H]1C[C@H]3[C@@H]4CC[C@@H]5C[C@@H](O)CC[C@]5(C)[C@H]4CC[C@]3(C)[C@H]1[C@@H]2C	5.6*!	8.7	0.3	8.7	0.6	-7.9
Cc1nnc(SCc2ccc(F)cc2)[nH]c1=O	11.2*	-4.5	-0.1	-3.7	-1.1	5.1
CCCCOC(=S)SCc1ccc(Cl)s1	6.4*	3.6	-0.1	3.0	-0.1	-3.3
CC1=C(C(=O)Nc2cccc(Cl)c2)C(c2ccc(O)c(Cl)c2)NC(=O)N1 (stereo not drawn)	2.1	-15.6	0.0	-0.4	·	·
CN1CC(=O)N(CCCC(=O)OCc2ccc(C#N)cc2)C1=O	7.7*	-1.0	-0.1	-1.9	1.1	7.3
COc1ccc(NC(=O)c2cc3cccc(OC)c3oc2=O)cc1	0.5	15.4	-0.1	-17.8	·	·
COc1ccccc1NC(=O)C1C2C=CC(C3CC23)C1C(=O)O (stereo not drawn)	12.4*	14.7	-0.1	5.5	-0.4	1.1
O=C(Nn1c(SCc2ccc(F)cc2Cl)nc2ccsc2c1=O)c1ccccc1	0.3	3.3	0.1	-3.6	·	·
CC(C)(C)C(=O)OCN1c2nonc2N(COC(=O)C(C)(C)C)c2nonc21	7.9*	-9.3	-0.2	-0.6	0.3	0.3
COc1ccc(C)cc1NC(=S)N1CCN(c2ccccn2)CC1	5.1*	-0.5	-0.2	-6.5	0.0	-5.1
O=C(Cc1ccc(Br)cc1)c1ccc(O)cc1O	-0.4	-0.5	0.1	-16.6	·	·
COc1ccc(/C=C/C(=O)NC(C)C2CC3CCC2C3)cc1 (stereo not drawn)	2.9	0.5	-0.1	-3.9	·	·
Oc1ccc(O)cc1	5.1*!	-3.8	-0.2	-27.3	0.3	-7.3
Nc1c(C(=O)c2ccc(F)cc2)sc2nc(-c3ccccc3)cc(-c3ccccc3)c12	1.0	-4.3	0.1	2.8	·	·
O=C1Nc2cc(C(=O)N3CCN(c4cccc(C(F)(F)F)c4)CC3)ccc2Sc2ccccc21	5.1*	1.3	-0.1	-3.3	0.1	11.0
Cc1ccc(SC2CC(=O)N(c3ccccc3)C2=O)cc1 (stereo not drawn)	5.0*	4.9	-0.1	0.6	-0.9	-12.3
O=C(Nc1cccc(Cl)c1)c1cc(-c2cccs2)on1	-0.1	14.7	0.1	-17.3	·	·
Cc1cc(Cl)ccc1NC(=O)c1ccc(Br)o1	0.3	-5.9	-0.3	-34.4	·	·
CC(C)N(C)S(=O)(=O)c1cccc(C(=O)N2CCC(C(N)=O)CC2)c1	-0.1	-0.2	-0.2	-4.8	·	·
Cn1c(SCC(=O)Nc2ccc3nc(SCC(=O)c4ccc(Cl)cc4)sc3c2)nnc1-c1ccc(N)cc1	5.5*	-40.3	29.3*	20.2	-0.7	-6.6
O=C1c2ccncc2C(=O)N1c1ccc(F)cc1	5.9*	-8.4	0.0	-8.7	0.3	-9.0
CC(C)=CCCC(C)CN1CCc2nnc(CNC(=O)c3ccccn3)n2CC1 (stereo not drawn)	6.8*	8.0	-0.1	1.8	1.0	8.0
SMILES	GPR151 activ	MITF inh	FBW7 activator	TEAD-YAP block	GPR151 conf act	GPR119 ag
COc1cc(NC(=O)c2c(C)cc3ccccn23)cc(OC)c1OC	7.3*	18.1	0.1	0.0	-0.1	-1.9
COc1ccc(CNS(=O)(=O)c2ccc3[nH]c(=O)ccc3c2)cc1	6.6*	8.2	0.1	3.3	0.1	-5.7
Nc1nc(Nc2ccc(-n3ccnc3)cc2)nc2c1ncn2-c1ccsc1	0.9	5.6	0.0	23.6	·	·
O=[N+]([O-])c1ccc(CN2CCN(Cc3cc(Br)ccc3O)CC2)cc1	6.6*	45.2	-0.1	31.1	0.4	16.2
O=C(COc1ccc(F)cc1F)Nc1ccc(F)cc1	-1.6	9.0	0.2	-42.6	·	·
Cc1cc2nc(=S)nc2c2[nH]s[nH]c12	0.3	-5.3	-0.3	-25.1	·	·
COC(=O)C(Cc1ccccc1)NC(=O)C(Cc1cnc[nH]1)NC(=O)OCc1ccccc1 (stereo not drawn)	5.5*	2.6	0.0	-2.3	0.5	-1.3
CCOc1ccc2c(-c3cc4cc(Br)ccc4oc3=O)cc(=O)oc2c1	7.9*	-2.8	0.4	-3.3	-0.4	-11.9
COc1ccc(-c2noc(N3CCC(C(=O)NC(C)CCc4ccccc4)CC3)n2)cc1 (stereo not drawn)	5.1*	-12.8	-0.1	-11.0	-0.7	-7.8
COc1ccccc1CNC(=O)COc1ccc(Br)cc1Cl	12.1*	11.4	0.0	1.5	-0.8	-9.5
Cn1c(SCc2ccccc2)nnc1C1CCCN1C(=O)c1ccc2c(c1)OCO2 (stereo not drawn)	5.9*	-15.5	-0.1	-2.1	-0.6	-6.7
CCN1CCN(CCOc2ccc(C)cc2Br)CC1	0.7	24.4	-0.4	-0.5	·	·
Cc1ccc(C2=N/C(=C/c3cc(Br)cs3)C(=O)O2)cc1[N+](=O)[O-]	5.1*	7.4	0.0	12.9	-0.3	4.5
Cc1ccc(C(=O)N2CCN(c3nc(-c4ccccc4)c4cc(Br)ccc4n3)CC2)cc1	-1.3	10.2	-0.1	-4.6	·	·
CCCc1cc(C(N)=O)c(NC(=O)C2CCCO2)s1 (stereo not drawn)	10.1*	21.2	0.3	-1.3	0.6	13.5
CCOC(=O)C1=C(O)/C(=C\c2cccc(C(=O)OC)c2)N=C1C	-0.1	6.4	0.1	17.1	·	·
CCCCn1c(=O)[nH]c(=O)c2c1nc(-c1ccc(C)c([N+](=O)[O-])c1)n2CC	-0.2	10.5	0.5	-11.0	·	·
Cc1ccc(N2C(=O)NC(=O)/C(=C\c3ccc(N4CCCC4)o3)C2=O)cc1	-0.7	-1.1	-0.1	2.0	·	·
Cc1ccc2oc(-c3cc(NC(=O)c4ccccc4C)ccc3O)nc2c1	-0.4	-17.9	-0.1	-9.2	·	·
Cc1cc(C(=O)Nc2ccc3c(c2)OCO3)on1	-0.1	-6.6	0.3	-26.8	·	·
Cc1ccccc1NC(=O)CN(c1ccc(Cl)cc1C)S(C)(=O)=O	5.3*	0.6	-0.1	-3.0	0.8	14.2
CCOC(=O)c1c(C)oc2ccc(NS(=O)(=O)c3ccc(Cl)cc3)cc12	0.4	2.9	0.0	10.7	·	·
Cc1onc(-c2c(Cl)cccc2Cl)c1C(=O)N1CCN(c2ccccc2F)CC1	-0.8	0.4	0.1	-9.4	·	·
CC(=O)Nc1ccc(-c2nc3ccc(NC(C)=O)cc3s2)cc1	2.3	-15.3	0.6	-49.9	·	·
CCN(CC)C(=O)/C(=C\c1ccccc1)NC(=O)c1ccc(C)cc1	1.4	30.1	0.1	-0.2	·	·
O=C(O)c1nn2c(c1Br)NC(c1ccccc1)CC2C(F)(F)F (stereo not drawn)	7.2*	0.0	0.0	-3.8	-0.4	11.1
CCOc1ccc(Br)cc1C(=O)N/N=C/c1ccc([N+](=O)[O-])cc1	7.3*	1.6	-0.1	0.3	0.6	-4.4

Screening data from PubChem BioAssay.
